Laboratory results reported in PubChem BioAssay (NCATS).
Values joined by “and” are separate entries in the source; they are usually repeats but may differ in a detail not shown here. Equal values may be shown once. Results filed as inconclusive are left out. Active and inactive are the calls of the source. Unless noted, the call rests on the fitted dose curve; in most records, active means well fitted curve in the direction sought with a large enough effect; inconclusive means small, poorly fitted or top-dose-only effect, or another doubt; inactive means no such curve, though single readings can be large; an effect the other way counts as inactive or inconclusive.

Tests used:
[1] = Cell Viability - BJ (AID 421; calls by dose curve;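 further: potency means the concentration at half of the fitted maximal effect; cells exposed to compound for 40 hours at 37 °C before readout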); details: BJ fibroblast viability, qHTS
Method in brief: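 Cytotoxicity as drop in intracellular ATP (CellTiter-Glo, 20 min RT) after 40 hr compound exposure of BJ fibroblasts at 37 °C. Titrations scaled between DMSO and 100 uM tamoxifen, Hill-fitted for AC50.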

[2] = Cell Viability - Jurkat (AID 426;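 active means dose-dependent loss of cell ATP signal giving a full or clear fitted curve, ranked by lower potency value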;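 further: potency means the concentration at half of the fitted maximal effect; cells exposed to compound for 40 hours at 37 °C before ATP read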); details: qHTS
Method in brief: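 Luminescent ATP read-out (CellTiter-Glo, 20 min at room temperature) after 40 hr compound exposure at 37 °C of Jurkat E6-1 cells, 5000/well. Decreased ATP taken as cytotoxicity; AC50 from standard Hill equation.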

[3] = Cell Viability - Hek293 (AID 427;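 active means compounds whose dose-response curve shows a full or clear partial loss of cell viability, called from curve shape rather than a numeric limit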;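 further: potency means the concentration at half of the fitted maximal effect; cells exposed to compound for 40 hours at 37 °C before reading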); details: qHTS
Method in brief: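 Luminescent ATP content (CellTiter-Glo, 20 min at room temperature) was measured after a 40 hr, 37 °C compound exposure of HEK293 cells. AC50 values came from Hill-equation fits of qHTS concentration-response data normalized to DMSO and 100 uM tamoxifen.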

[4] = Cell Viability - SK-N-SH (AID 435; calls by dose curve;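 further: potency means the concentration at half of the fitted maximal effect; compound exposure lasted 40 h at 37 °C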); details: SK-N-SH neuroblastoma cell viability qHTS
Method in brief: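 SK-N-SH human neuroblastoma cells (1500/well) were exposed to compounds in complete medium for 40 h at 37 °C, and intracellular ATP was then measured by CellTiter-Glo luminescence. AC50 was taken from Hill fits, normalized to DMSO and 100 uM tamoxifen.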

[5] = Cellular Toxicity (caspase-3) Jurkat (AID 655); details: Jurkat caspase-3 activation, luminescence; caspase-3 activation: at 92.2 µM (top of the series), DMSO = 0%, tamoxifen = 100%;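 further: cells exposed to compound for 16 h at 37 °C before reading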
Method in brief: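 Jurkat cells (5000/well) in complete medium were treated with compounds for 16 hr at 37 °C, then Caspase-Glo 3/7 luminescence was read after 20 min at room temperature. Data normalized to DMSO (basal) and 100 uM tamoxifen (100%); AC50 from Hill fit.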

[6] = Cellular Toxicity (caspase-3) SHSY5Y (AID 657); details: SH-SY5Y caspase-3 activation, DMSO zero, 10 µM staurosporine = 100%; series mostly up to 91.7 µM
Method in brief: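 SH-SY5Y human neuroblastoma cells (1500/well) were treated with compounds for 16 h at 37 °C, then Caspase-Glo 3/7 luminescence was read after 1 h at room temperature. Data normalized to DMSO and 10 uM staurosporine; AC50 from Hill fits.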

[7] = Cellular Toxicity (caspase-3) BJ (AID 658); details: BJ fibroblasts, luminescence, normalized: DMSO 0%, staurosporine 100%; series mostly up to 91.7 µM
Method in brief: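 qHTS, BJ fibroblasts, 1000 cells/well; 5 hr preincubation, 16 hr compound, 37 °C; Caspase-Glo 3/7 reagent, 1 hr RT; luminescence. DMSO = 0%, 10 uM staurosporine = 100%. Hill-equation AC50.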

[8] = Cellular Toxicity (caspase-3) N2a (AID 665); details: N2a cells, luminescence, normalized: DMSO 0%, 10 µM staurosporine 100%; series mostly up to 92.2 µM;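 further: compound exposure lasted 16 h at 37 °C before readout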
Method in brief: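 Luminescent Caspase-Glo 3/7 readout in N2a mouse neuroblastoma cells after 16 h compound exposure at 37 °C. Signal scaled to DMSO (basal) and 10 uM staurosporine (100%). Concentration-response fitted with Hill equation for AC50.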

[9] = Cellular Toxicity (caspase-3) Renal Proximal Tubule (AID 667); details: renal proximal tubule cells; series mostly up to 91.7 µM;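 further: cells exposed to compound for 16 hours at 37 °C before detection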
Method in brief: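 Primary rat proximal tubule cells, 1000/well, 5 h plating at 37 °C, then compound 16 h at 37 °C. Caspase-Glo 3/7 reagent, 1 h RT, luminescence. Normalized to DMSO (basal) and 10 uM staurosporine (100%); Hill-fit AC50.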

[10] = MultiTox-Fluor Cytotoxicity Assay - LYMP1-001 - Dead Cells (AID 946); details: LYMP1-001 lymphoblastoid cells, dead-cell protease fluorescence; series mostly up to 92.2 µM
Method in brief: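 Cytotoxicity as increased dead-cell protease fluorescence (bis-AAF-R110, 485/520 nm), read 60 min after MultiTox-Fluor reagent. Human lymphoblastoid line exposed 16 h; Hill-fitted AC50, with DMSO as 0% and 15 uM tetraoctylammonium bromide as 100%.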

[11] = Cell Viability - LYMP1-002 - Assay at 16 hr (AID 948); details: LYMP1-002 lymphoblastoid cell viability; series mostly up to 92.2 µM;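 further: 0% = DMSO alone and full effect = 92 µM tetraoctylammonium bromide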
Method in brief: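 Human lymphoblastoid cells (LYMP1-002), 2500/well, were preincubated 5 hr at 37 C, then exposed to compounds for 16 hr at 37 C in complete medium. Cellular ATP was read by CellTiter-Glo luminescence after 30 min at room temperature; AC50 from Hill fits.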

[12] = MultiTox-Fluor Cytotoxicity Assay - LYMP1-003 - Dead Cells (AID 961); details: LYMP1-003 lymphoblastoid cells, dead-cell protease fluorescence; series mostly up to 92.2 µM; further: nearly all actives have a fitted effect of over 70% in size
Method in brief: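 Dead-cell protease release, detected as bis-AAF-R110 fluorescence at 485/520 nm, was measured in LYMP1-003 cells after 16 h compound treatment at 37 C. AC50 values came from Hill-modeled qHTS curves normalized to DMSO (0%) and 15 uM tetraoctylammonium bromide (100%).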

[13] = Cell Viability - LYMP1-003 - Assay at 24 hr (AID 963); details: LYMP1-003 lymphoblastoid cell viability; series mostly up to 92.2 µM;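 further: plate controls were DMSO only for no effect and tetraoctylammonium bromide positive control for full effect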
Method in brief: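 CellTiter-Glo luminescence (intracellular ATP) read after 24 hr, 37 C compound exposure of 2500 LYMP1-003 human lymphoblastoid cells/well in complete medium; qHTS concentration series; AC50 via standard Hill equation.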

[14] = Cell Viability - LYMP2-013 (AID 970); details: LYMP2-013 lymphoblastoid cells viability; series mostly up to 92.2 µM;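 further: 0% = DMSO only and full inhibition = tetraoctylammonium bromide control; nearly all actives have a fitted effect of over 55% in size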
Method in brief: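 CellTiter-Glo luminescence (cellular ATP) read after 30 min at RT. Cells: human lymphoblastoid line, 2500/well, 24 hr compound exposure at 37 C. Tetraoctylammonium bromide positive control; AC50 via standard Hill fit of qHTS titrations.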

[15] = Cell Viability - LYMP2-016 (AID 984); details: LYMP2-016 lymphoblastoid cell viability, qHTS; series mostly up to 92.2 µM;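 further: cells exposed to compound for 24 hours at 37 °C; on the % scale 0 is the no-effect control and ±100 the full control effect; nearly all actives have a fitted effect of over 55% in size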
Method in brief: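 Human lymphoblastoid cells (LYMP2-016), 2500/well in complete medium, preincubated 5 hr at 37 C, then compound-treated 24 hr at 37 C. Intracellular ATP read by CellTiter-Glo luminescence after 30 min at room temperature; AC50 from Hill-equation concentration-response fits.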

[16] = Cell Viability - LYMP1-002 - Assay at 24 hr (AID 993); details: LYMP1-002 lymphoblastoid cells viability; series mostly up to 92.2 µM; further: on the % scale 0 is the no-effect control and ±100 the full control effect
Method in brief: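 CellTiter-Glo luminescence (intracellular ATP) after 24 h compound exposure, 37 C, in LYMP1-002 human lymphoblastoid cells; decreased ATP taken as cytotoxicity. AC50 from standard Hill fit of concentration-response curves.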

[17] = qHTS Assay for Identification of Small Molecule Inducers of Hypoxia Response (AID 2120; active means well fitted curve in the direction sought with a large enough effect in the signal ratio, with a control signal flat, not every such curve was filed as active; the % refers to the signal ratio; further: 0% is about no effect); details: hypoxia response reporter cells, beta-lactamase ratio readout; series mostly up to 104 µM
Method in brief: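 Read-out: CCF4 FRET emission ratio 460nm/530nm (excitation 405nm), converted to %Activity, with AC50 fitted across a compound titration. ME-180 cells carried an HRE-driven beta-lactamase reporter; compound exposure 17 h, 37 degrees C.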

[18] = molecular target: Peroxisome proliferator-activated receptor alpha (Homo sapiens) (UniProt Q07869); experiment: qHTS assay for small molecule agonists of the peroxisome proliferator-activated receptor alpha (PPARalpha) signaling pathway (AID 651778); details: PathHunter PPARalpha complementation, chemiluminescence, 6 h; stronger effect = higher value; further: % of control where 0% means no effect
Peroxisome proliferator-activated receptor alpha (Homo sapiens), sequence (Q07869 whole entry, looked up, the tested form may be a part): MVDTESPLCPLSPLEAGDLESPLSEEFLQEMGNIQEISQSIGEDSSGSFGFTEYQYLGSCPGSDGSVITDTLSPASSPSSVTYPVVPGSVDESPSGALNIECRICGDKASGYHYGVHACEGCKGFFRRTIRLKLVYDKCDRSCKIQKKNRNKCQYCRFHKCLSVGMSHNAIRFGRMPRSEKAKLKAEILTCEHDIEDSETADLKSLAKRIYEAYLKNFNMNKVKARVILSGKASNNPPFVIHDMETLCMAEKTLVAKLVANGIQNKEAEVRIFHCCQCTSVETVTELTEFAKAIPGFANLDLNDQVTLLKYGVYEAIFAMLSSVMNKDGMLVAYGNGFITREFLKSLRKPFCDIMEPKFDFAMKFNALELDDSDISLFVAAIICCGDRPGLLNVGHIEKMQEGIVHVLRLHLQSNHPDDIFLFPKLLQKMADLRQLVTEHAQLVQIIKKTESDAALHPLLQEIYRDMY
Method in brief: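 Enzyme-fragment complementation assay in which ligand-bound PPARalpha translocates and forms an active enzyme that generates chemiluminescence. Cells were plated overnight, exposed to compound for 6 hr at 37 C, and then given detection reagent for 60 min at room temperature.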

[19] = qHTS assay for cell viability of HEK293 cells (AID 743288); details: ATP luminescence (CellTiter-Glo), 18 h, stronger effect = lower value; further: on the % scale 0 is the no-effect control and ±100 the full control effect; nearly all actives have a fitted effect of over 50% in size
Method in brief: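 After 18 h compound exposure at 37 C, parental HEK293 cells (2,000/well) are lysed with CellTiter-Glo and luminescence is read following 30 min at room temperature.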

[20] = qHTS assay for cell viability of the p53RE-bla HCT-116 cell line (AID 743292); details: p53RE-bla HCT-116 viability, ATP luminescence, 16 h; series mostly up to 95 µM; further: on the % scale 0 is the no-effect control and ±100 the full control effect; nearly all actives have a fitted effect of over 55% in size
Method in brief: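 Luminescent ATP quantitation (CellTiter-Glo) served as the viability read-out; reagent was added after 16 h compound exposure at 37 C and read after 30 min at room temperature. Cells: p53RE-bla HCT-116, 4,000 per well.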

CC(C)OC(=O)Cc1ccccc1
inactive: Potency [1] > 92 µM | Potency [2] > 92 µM | Potency [3] > 92 µM | Potency [4] > 92 µM | caspase-3 activation [5] -1.43% | outcome [6] | outcome [7] | outcome [8] | outcome [9] | outcome [10] | outcome [11] | Potency [12] | outcome [13] | Potency [14] | Potency [15] | Potency [16] | Potency [17] | max response [18] 0.38% | max response [19] -4.3% | Potency [20]

N#CCc1ccccc1
inactive: Potency [1] > 92 µM | Potency [2] > 92 µM | Potency [3] > 92 µM | Potency [4] > 92 µM | caspase-3 activation [5] -0.89% | outcome [6] | outcome [7] | outcome [8] | outcome [9] | outcome [10] | outcome [11] | Potency [12] | outcome [13] | Potency [14] | Potency [15] | Potency [16] | Potency [17] | max response [18] 0.0396% | max response [19] -1.92% | Potency [20]

Nc1ccc([N+](=O)[O-])cc1[N+](=O)[O-]
inactive: Potency [1] > 92 µM | Potency [2] > 92 µM | Potency [3] > 92 µM | Potency [4] > 92 µM | caspase-3 activation [5] 1.67% | outcome [6] | outcome [7] | outcome [8] | outcome [9] | outcome [10] | outcome [11] | Potency [12] | outcome [13] | Potency [14] | Potency [15] | Potency [16] | Potency [17] | max response [18] -8.48% | max response [19] 2.24% | Potency [20]

Cc1cc(Cl)ccc1O
inactive: Potency [1] > 92 µM | Potency [2] > 92 µM | Potency [3] > 92 µM | Potency [4] > 92 µM | caspase-3 activation [5] 4.09% | outcome [6] | outcome [7] | outcome [8] | outcome [9] | outcome [10] | outcome [11] | Potency [12] | outcome [13] | Potency [14] | Potency [15] | Potency [16] | Potency [17] | max response [18] -3.66% | max response [19] -5.93% | Potency [20]

Nc1ccc(-c2ccccc2)cc1
inactive: Potency [1] > 92 µM | Potency [2] > 92 µM | Potency [3] > 92 µM | Potency [4] > 92 µM | caspase-3 activation [5] 2.52% | outcome [6] | outcome [7] | outcome [8] | outcome [9] | outcome [10] | outcome [11] | Potency [12] | outcome [13] | Potency [14] | Potency [15] | Potency [16] | Potency [17] | max response [18] -0.418% | max response [19] -6.92% | Potency [20]

CCSC(=O)N1CCCCCC1
inactive: Potency [1] > 92 µM | Potency [2] > 92 µM | Potency [3] > 92 µM | Potency [4] > 92 µM | caspase-3 activation [5] 0.302% | outcome [6] | outcome [7] | outcome [8] | outcome [9] | outcome [10] | outcome [11] | Potency [12] | outcome [13] | Potency [14] | Potency [15] | Potency [16] | Potency [17] | max response [18] 3.66% and -1.17% | max response [19] 2.92% and -12.6% | Potency [20]
